This is one part of the list.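 How the source made its calls: active means both duplicate runs show 50% or greater inhibition; inconclusive means only one duplicate run shows over 50% inhibition; inactive means both runs show under 50% inhibition.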
Experiment: compound interference with Plk1 assay readout, artefact control for Plk1 kinase inhibitor project, biochemical, TR-FRET, compound added post-reaction (AID 756);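 further: 0% = DMSO max control and 100% = H-89 min control inhibited reaction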
Conditions: at 10 µM, hits give high values

Inhibition (interference), inactive:
Cc1ccnc(N2C(=O)c3ccccc3C2Nc2ccc3c(c2)OCCO3)c1 (stereo unspecified) -50.1%
C[N+]1(CCNC(=O)/C=N/O)CCCCC1 -46.6%
COc1ccc(-c2nc(CS(=O)CC(=O)NCc3cccnc3)c(C)o2)cc1OC (stereo unspecified) -52.6%
CC1CSc2nnc(CCc3ccccc3)n21 (stereo unspecified) -58.9%
O=C(Nc1cccc(F)c1)c1ccc(S(=O)(=O)N2CCCC2)cc1 -44.8%
CC1CN(c2cc(=O)n(Cc3ccc(F)cc3)c(=O)[nH]2)CC(C)O1 (stereo unspecified) -49.5%
